Screen size: about 220,000 compounds; about 800 (0.36%) were called active. The sample holds actives, similar compounds and a random draw of the others, so the mix is not that of the screen. A number with no mark means an inactive call.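 How the source made its calls: active means inhibition above about 50% (limit read from the data); inactive means the rest.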

This assay relates to calpain II (m-calpain), Sus scrofa. As to the kind of experiment: inhibitors of pig calpain II, primary screen, biochemical, fluorogenic peptide substrate, 1536-well (AID 1236). Conditions: purified calpain II, 30 min, at 16 µM, hits give high values.
Broadly, the inhibition is the change of the read-out against control, counted positive when it falls. As for `COc1cc(/C=N/O)cc(Br)c1OCc1cccc(Cl)c1`, the inhibition is 56.7% (active). The same measure for `COC(=O)c1ccccc1NC(=O)C1CC(=O)N(c2ccc(OC)cc2)C1` (configuration not stated): 4.97%; for `CNC(=O)c1csc(Cc2c(Cl)sc3ccc(Cl)cc23)n1`: 0.86%; for `CCNC(=S)N1CCN(C(=O)c2ccco2)CC1`: -6.94%. For `CCc1cc(-c2n[nH]c(=S)n2CC(C)C)cs1`, the inhibition was 44.2%. On to `S=C(NCCc1ccccc1)Nc1ccccc1`, for which the inhibition was 16%. For the compound `COc1ccc(O[C@H]2C=C[C@@H](c3ccccc3)O[C@@H]2CO/N=C/C[C@@H]2C=C[C@H](OC(C)=O)[C@@H](COC(C)=O)O2)cc1`, the inhibition is 27%. Regarding `O=C(CSc1ccc(C(F)(F)F)cc1[N+](=O)[O-])NCCOc1ccccc1`, the inhibition is -9.45%. The value for `COc1ccc(OC(C)C(=O)Nc2cccnc2)cc1` (configuration not stated) was -45%. Regarding `Nc1ccccc1SC(C[N+](=O)[O-])c1ccccc1` (configuration not stated), the inhibition is 2.09%. As for `O=C(c1cccc(S(=O)(=O)Nc2ccccc2Cl)c1)N1CCN(C(=O)c2ccco2)CC1`, the inhibition was 10.2%. Turning to `COc1ccc(OCC(=O)NNC(=O)c2ccc(-c3ccccc3)cc2)cc1`, the inhibition was -4.48%. On to `Nc1c(Cl)cc(S(N)(=O)=O)cc1S(N)(=O)=O`, for which the inhibition is -2.3%. With `CCCN(C(=O)CSc1nnnn1C)c1c(N)n(Cc2ccccc2)c(=O)[nH]c1=O`, the inhibition was -5.69%. Consider `CCN(CC)CCNC(=O)CCCCCn1c(=O)[nH]c2cc(C(=O)OC)ccc2c1=O`, for which the inhibition is -103%. On to `Cc1c(C(=O)c2cccc([N+](=O)[O-])c2)c2ccccn2c1CCC#N`, for which the inhibition was 10.5%. The value for `COCCN(Cc1cc2cc3c(cc2nc1Cl)OCO3)C(=O)c1cccc(C)c1` was 24.9%.

Regarding `CCCCC(CC)CNC(=O)CCCCn1c(=O)[nH]c2ccsc2c1=O` (configuration not stated), the inhibition was 13.6%. The same measure for `COc1cccc2cc(S(=O)(=O)c3ccc(C)cc3)/c(=N/NS(=O)(=O)c3ccc(C)cc3)oc12`: -24.9%; for `O=c1cc(N2CCCCC2)c(-c2ccccc2)nn1Cc1cccc(F)c1`: 55.9% (active); for `COc1cc(C(=O)NCc2ccc(-n3cccc3)cc2)cc(OC)c1OC`: 8.77%.

`CO/N=C/c1ccc(N2CCN(C(=O)c3cccc(Cl)c3)CC2)c([N+](=O)[O-])c1`: the inhibition is 53.5% (active). As to `O=C1OC(OC(=O)c2ccccc2Br)C(N2CCOCC2)=C1Cl` (configuration not stated), the inhibition is -3.83%. Take `Nc1nc(-c2sc3nc4c(cc3c2N)CCCC4)nc(N2CCOCC2)n1`: the inhibition was -253%. With `c1ccc(-c2cc(N3CCCCC3)c3ccccc3n2)cc1`, the inhibition was 50.5% (active). For `C=CCn1c(SCc2cccc(F)c2)nc2cc(C(=O)N3CCC(C(N)=O)CC3)ccc2c1=O`, the inhibition is -22.9%. For `COc1cc(S(=O)(=O)N(Cc2cccs2)C2CC2)ccc1-n1cnnn1`, the inhibition is 26%. The value for `CCOc1c(CNCc2ccc(C(=O)O)cc2)cccc1OC` was -12%.

For `CCOC(=O)c1c(C)nn(-c2ncccc2NC(=O)CCC(=O)O)c1C`, the inhibition is 10.4%. With `COc1ccc(S(=O)(=O)N(CC(=O)N/N=C/c2ccccc2C(=O)O)c2ccccc2OC)cc1`, the inhibition is -1.16%.

Take `COc1cc(C(=O)NCc2ccc3c(c2)cc(C)n3C)cc(OC)c1OC`: the inhibition was 65% (active). For `CCn1c(SCC(=O)N/N=C/c2ccccc2OCC(=O)O)nnc1-c1ccc(C(C)(C)C)cc1`, the inhibition was -10.5%. For `CCOc1cc(/C=C(/C#N)c2ccc(Cl)cc2)cc(Cl)c1OCC(=O)O`, the inhibition is 50.5% (active). Regarding `CN(C(=O)CCn1c(=S)oc2ccccc21)C1CCCCC1`, the inhibition is 6.83%. For `O=C(Nc1cc2c3c(c1)C1CCCC1CN3CC1CCCC21)c1ccc([N+](=O)[O-])cc1` (configuration not stated), the inhibition is -34.8%. The value for `COC(=O)Cc1c(O)ccn(Cc2cccc(C(F)(F)F)c2)c1=O` was -20.3%; that for `Cc1ccc(NC2=C(Cl)C(=O)OC2OC(=O)c2ccccc2C)cc1` (configuration not stated) was 66.5% (active); that for `Nc1cc(C(F)(F)F)ccc1N1CCOCC1` was -2.56%. The same measure for `O=C(COC(=O)c1ccc(Cl)nc1)NCc1cccs1`: 13.2%; for `Cc1ccsc1/C=C1\SC(N2CCOCC2)=NC1=O`: 15.5%.

Turning to `C/C(=N\NC(=S)NC(C)C)c1ccc(C(C)(C)C)cc1`, the inhibition is 6.32%.

Consider `CCCCSc1nc2ccccc2[nH]1`, for which the inhibition was -22.6%. Consider `COc1ccc(C(=O)C2CCCN(C(=O)c3cc4nc(C)cc(C)n4n3)C2)cc1F` (configuration not stated), for which the inhibition is -25.8%.

For the compound `CC1CN/C(=C\C(=O)c2ccc(Br)cc2)C(=O)N1` (configuration not stated), the inhibition is 14.4%. For the compound `Cc1ccc(OCCCn2c(=O)oc3ccccc32)cc1`, the inhibition is 21.8%. The value for `Cc1cc(C)c2nc(-c3cccnc3)cc(C(=O)Nc3ccc(S(=O)(=O)Nc4onc(C)c4C)cc3)c2c1` was 55.4% (active); that for `O=C(NC(=S)Nc1cccc2c(O)cccc12)c1cccc(Br)c1` was -4.46%; that for `COc1ccc(-c2cc(C3CCN(c4ncccc4[N+](=O)[O-])CC3)[nH]n2)cc1` was 10.5%.

Consider `NNC(=O)c1cccc(COCC(F)(F)C(F)F)c1`, for which the inhibition was 20.4%. Take `COc1cc(-n2c(C)nc3cc(C(=O)NCc4ccco4)ccc32)cc(OC)c1OC`: the inhibition was 8.54%. For the compound `O=C1Nc2ccc([N+](=O)[O-])cc2C1=Nc1cccc(CO)c1`, the inhibition is 21.2%.

On to `Cc1ccc(-n2ncc3c(Nc4cccc(C(=O)O)c4)ncnc32)cc1`, for which the inhibition is 10.2%.

Consider `CCOc1c(Cl)cc(/C=N/O)cc1OC`, for which the inhibition is -1.32%. For `COc1ccc(Cl)cc1C(=O)Nc1ccc(N(C)C(C)=O)cc1`, the inhibition was -12.6%. For the compound `O=[N+]([O-])c1ccc(N2CCSCC2)cc1O`, the inhibition was 2.99%. `CCc1ccc(Oc2nc([N+](=O)[O-])nn2C)cc1`: the inhibition is -6.47%. With `Cc1nc2ccccc2c(C)c1C(=O)c1ccc(F)cc1`, the inhibition is -9.43%. As for `O=C(Cn1cncn1)N/N=C/c1c2ccccc2cc2ccccc12`, the inhibition is -113%. Take `Cc1cccc(N(C)C(=O)c2cc3c(=O)[nH]c4ccc(C)cc4c3s2)c1`: the inhibition is -47.9%. As for `Cc1cc(C)cc(C(=O)N(CCc2ccccc2)C2=CC3CCC(C2)N3C)c1` (configuration not stated), the inhibition was -21.9%. With `CCC(=O)Nc1ccc(C(=O)N2CCN(C(=O)c3ccco3)CC2)cc1`, the inhibition was 50.8% (active). Regarding `Fc1c(F)c(C(F)(F)F)c(F)c(F)c1N1CCN(c2ccc3nnc(C(F)(F)F)n3n2)CC1`, the inhibition is 58.9% (active).

Values taken from PubChem BioAssay AID1236 (Emory University Molecular Libraries Screening Center, 2008).
